From PubChem BioAssay (EPA / NIEHS)
The source made the active and inactive calls. Rule for the calls: active = hit-call score of the fitted dose curve at least 0.9, where 1 is the maximum; inactive = score below 0.9.

Tests used:
[1] = ATG_CRE_CIS: Attagene CIS-FACTORIAL HepG2 Assay for human cAMP Responsive Element (CRE) binding protein 3 (AID 2282926); settings: HepG2 CRE cis-reporter, Attagene multiplexed mRNA; actives raise or lower the signal
Procedure, shortened: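 Readout: fluorescently labelled reporter transcripts resolved by capillary electrophoresis after RT-PCR, taken 24 h post-dosing in transfected HepG2. Endogenous transcription factor activity drives each cis-element reporter; gain or loss of signal fitted relative to DMSO control.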

[2] = biological target: CCAAT/enhancer-binding protein beta (Homo sapiens) (UniProt P17676); test: ATG_C_EBP_CIS: Attagene CIS-FACTORIAL HepG2 Assay for human CCAAT/Enhancer Binding Protein (C/EBP) beta (AID 2282927); settings: HepG2 Attagene cis-factorial transcription factor reporter; actives raise or lower the signal
CCAAT/enhancer-binding protein beta (Homo sapiens), sequence (P17676 whole entry, looked up): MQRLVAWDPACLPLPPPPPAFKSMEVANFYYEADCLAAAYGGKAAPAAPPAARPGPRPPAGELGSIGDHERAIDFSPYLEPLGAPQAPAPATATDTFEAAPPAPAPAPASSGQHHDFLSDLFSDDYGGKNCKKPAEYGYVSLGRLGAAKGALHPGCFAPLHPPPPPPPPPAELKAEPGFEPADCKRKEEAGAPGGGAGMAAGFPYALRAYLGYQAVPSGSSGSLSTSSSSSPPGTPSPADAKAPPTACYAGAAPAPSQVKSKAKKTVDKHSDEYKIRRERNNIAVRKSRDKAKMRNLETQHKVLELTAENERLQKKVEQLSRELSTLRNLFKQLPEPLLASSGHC
Procedure, shortened: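 RT-PCR/capillary electrophoresis fluorescence of reporter mRNA, 24 h post-dose, in HepG2 cells carrying transfected cis-promoter reporter units. Bidirectional curve fitting against DMSO baseline captures gain or loss of signal.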

[3] = ATG_CMV_CIS: Attagene CIS-FACTORIAL HepG2 Assay for human CMV (Internal Marker) (AID 2282928); settings: HepG2 CMV promoter reporter, transcription factor profiling; actives raise or lower the signal;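 note: endpoint acts as a background internal control marker rather than a target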
Procedure, shortened: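 Bidirectional fits against DMSO are applied to reporter mRNA, read by RT-PCR with capillary electrophoresis, from HepG2 cells exposed 24 h. The endpoint serves as an internal CMV background marker within the cis-factorial reporter panel.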

[4] = ATG_DR4_LXR_CIS: Attagene CIS-FACTORIAL HepG2 Assay for human Liver X Receptor (LXR), DR4 submotif (AID 2282929); settings: HepG2 Attagene DR4 cis-reporter, mRNA transcription; actives raise or lower the signal
Procedure, shortened: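 HepG2 cells transiently transfected with cis-promoter-driven multiplexed reporter units (DR4 element) were dosed for 24 h. Reporter mRNA was quantified by RT-PCR, fluorescent primer extension, HpaI digestion and capillary electrophoresis; bidirectional fitting versus DMSO baseline.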

[5] = biological target: Aryl hydrocarbon receptor (Homo sapiens) (UniProt P35869); test: ATG_Ahr_CIS: Attagene CIS-FACTORIAL HepG2 Assay for human Aryl Hydrocarbon Receptor (Ahr) (AID 2282930); settings: HepG2 AhR cis-factorial reporter transcription; actives raise or lower the signal
Aryl hydrocarbon receptor (Homo sapiens), sequence (P35869 whole entry, looked up): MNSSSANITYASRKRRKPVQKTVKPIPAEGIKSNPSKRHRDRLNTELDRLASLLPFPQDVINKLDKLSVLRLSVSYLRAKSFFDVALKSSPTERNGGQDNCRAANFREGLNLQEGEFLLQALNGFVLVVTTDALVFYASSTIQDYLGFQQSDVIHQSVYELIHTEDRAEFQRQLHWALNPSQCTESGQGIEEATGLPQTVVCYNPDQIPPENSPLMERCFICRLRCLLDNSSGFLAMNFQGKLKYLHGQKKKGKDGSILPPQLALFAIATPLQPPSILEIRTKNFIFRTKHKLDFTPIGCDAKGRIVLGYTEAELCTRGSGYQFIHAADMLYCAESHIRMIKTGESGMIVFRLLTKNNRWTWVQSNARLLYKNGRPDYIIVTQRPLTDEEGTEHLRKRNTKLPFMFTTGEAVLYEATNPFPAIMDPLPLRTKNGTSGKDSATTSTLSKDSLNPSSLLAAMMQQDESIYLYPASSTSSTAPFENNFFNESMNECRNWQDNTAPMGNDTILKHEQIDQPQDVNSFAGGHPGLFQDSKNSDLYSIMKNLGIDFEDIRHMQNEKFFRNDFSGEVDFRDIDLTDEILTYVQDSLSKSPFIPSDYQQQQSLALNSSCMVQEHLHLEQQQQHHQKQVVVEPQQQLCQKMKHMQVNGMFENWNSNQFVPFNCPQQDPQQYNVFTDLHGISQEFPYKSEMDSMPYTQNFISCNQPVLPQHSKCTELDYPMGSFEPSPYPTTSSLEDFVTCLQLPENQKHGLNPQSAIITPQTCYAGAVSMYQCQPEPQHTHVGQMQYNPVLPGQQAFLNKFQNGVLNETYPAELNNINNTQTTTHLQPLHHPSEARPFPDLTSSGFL
Procedure, shortened: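 HepG2 cells transiently transfected with cis-element-driven multiplexed reporter transcription units; endogenous transcription factor activity measured as reporter mRNA 24 h after dosing. RT-PCR, 6-FAM labelling, HpaI digestion, capillary electrophoresis; bidirectional fitting versus DMSO baseline.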

[6] = ATG_AP_1_CIS: Attagene CIS-FACTORIAL HepG2 Assay for human Activator Protein 1 (AP-1) (AID 2282931); settings: HepG2 Attagene cis-factorial AP-1 reporter mRNA; actives raise or lower the signal
Procedure, shortened: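 HepG2 cells transiently transfected with cis-element-driven multiplex reporter units; 24 h compound exposure. Reporter mRNA quantified by RT-PCR, FAM-labelled fragments resolved by capillary electrophoresis; bidirectional fit versus DMSO baseline.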

[7] = ATG_AP_2_CIS: Attagene CIS-FACTORIAL HepG2 Assay for human Activator Protein 2 (AP-2) (AID 2282932); settings: HepG2 AP-2 cis-reporter, Attagene transcription factor profiling; actives raise or lower the signal
Procedure, shortened: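 Cells (HepG2) transfected with promoter-driven reporter constructs, treated 24 h. Total RNA reverse-transcribed, reporter cDNA PCR-amplified, FAM-labelled by primer extension, digested, resolved by capillary electrophoresis. Activity fitted both directions versus DMSO.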

[8] = ATG_BRE_CIS: Attagene CIS-FACTORIAL HepG2 Assay for human Bone Morphogenetic Protein (BMP) Response Element (BRE) (AID 2282933); settings: HepG2 BMP response element reporter, Attagene transcription factor profiling; actives raise or lower the signal
Procedure, shortened: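 Read-out: reporter mRNA induction quantified by RT-PCR and capillary electrophoresis after 24 h chemical exposure of transfected HepG2 cells. Endogenous factor activity on the BMP response element; gain or loss fitted against DMSO baseline.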

[9] = biological target: Retinoic acid receptor alpha (Homo sapiens) (UniProt P10276); test: ATG_DR5_RAR_CIS: Attagene CIS-FACTORIAL HepG2 Assay for human Retinoic Acid Receptor Alpha (RARE), DR5 submotif (AID 2282934); settings: HepG2 Attagene cis-factorial RARE DR5 reporter, mRNA; actives raise or lower the signal
Retinoic acid receptor alpha (Homo sapiens), sequence (P10276 whole entry, looked up): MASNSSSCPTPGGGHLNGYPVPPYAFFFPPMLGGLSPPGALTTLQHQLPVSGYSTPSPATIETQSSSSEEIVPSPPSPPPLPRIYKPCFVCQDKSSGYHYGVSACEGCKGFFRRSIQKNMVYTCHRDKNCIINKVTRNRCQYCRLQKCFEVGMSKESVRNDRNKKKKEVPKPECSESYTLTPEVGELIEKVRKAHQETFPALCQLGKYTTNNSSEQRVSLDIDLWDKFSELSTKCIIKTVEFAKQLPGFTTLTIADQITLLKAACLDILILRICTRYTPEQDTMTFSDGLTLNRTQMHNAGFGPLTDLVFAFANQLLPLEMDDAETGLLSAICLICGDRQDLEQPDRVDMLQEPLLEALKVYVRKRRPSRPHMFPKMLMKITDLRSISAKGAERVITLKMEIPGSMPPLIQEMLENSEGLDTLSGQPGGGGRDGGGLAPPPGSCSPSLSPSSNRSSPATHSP
Procedure, shortened: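 HepG2 cells transiently transfected with multiplexed reporter units under cis (DR5 RARE) promoters, so endogenous transcription factor activity is measured. After 24 h compound exposure, reporter mRNA is quantified by RT-PCR with fluorescent labelling and capillary electrophoresis; bidirectional fitting versus DMSO.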

[10] = biological target: Transcription factor E2F1 (Homo sapiens) (UniProt Q01094); test: ATG_E2F_CIS: Attagene CIS-FACTORIAL HepG2 Assay for human E2F Transcription Factor 1 (AID 2282935); settings: HepG2 Attagene cis-reporter, E2F reporter RNA transcripts; actives raise or lower the signal
Transcription factor E2F1 (Homo sapiens), sequence (Q01094 whole entry, looked up): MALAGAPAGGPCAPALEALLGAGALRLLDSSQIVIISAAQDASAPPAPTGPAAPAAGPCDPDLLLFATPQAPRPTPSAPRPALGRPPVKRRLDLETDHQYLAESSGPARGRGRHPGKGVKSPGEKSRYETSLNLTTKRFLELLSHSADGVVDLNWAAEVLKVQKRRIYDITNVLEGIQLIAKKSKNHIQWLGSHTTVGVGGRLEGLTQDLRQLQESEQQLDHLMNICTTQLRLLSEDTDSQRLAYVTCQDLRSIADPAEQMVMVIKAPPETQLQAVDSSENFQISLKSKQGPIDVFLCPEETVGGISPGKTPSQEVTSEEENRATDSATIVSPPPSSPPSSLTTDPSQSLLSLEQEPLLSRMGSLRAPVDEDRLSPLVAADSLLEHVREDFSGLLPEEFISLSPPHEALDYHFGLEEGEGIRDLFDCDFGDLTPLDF
Procedure, shortened: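 First, HepG2 cells were transfected with reporter transcription units. Next, they were dosed for 24 h. Then RNA was isolated, converted to cDNA, PCR-amplified, FAM-labeled, HpaI-digested and analyzed by capillary electrophoresis.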

[11] = ATG_E_Box_CIS: Attagene CIS-FACTORIAL HepG2 Assay for human Enhancer Box (E-box) (AID 2282936); settings: HepG2 E-box cis-reporter transcription, actives raise or lower the signal
Procedure, shortened: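 Endogenous transcription factor activity was sensed in human HepG2 liver cells through transfected cis-promoter reporter units. After 24 h of dosing, total RNA was reverse-transcribed and reporter cDNA resolved by capillary electrophoresis.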

[12] = ATG_M_61_CIS: Attagene CIS-FACTORIAL HepG2 Assay for M61 Transcription Factor (Internal Marker) (AID 2282937); settings: HepG2 Attagene CIS-FACTORIAL M61 internal marker reporter; actives raise or lower the signal
Procedure, shortened: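 HepG2 cells transiently transfected with cis-element-driven multiple reporter transcription units, dosed for 24 h. Reporter mRNA measured by RT-PCR, 6-FAM primer-extension labelling, HpaI digestion and capillary electrophoresis; bidirectional fit versus DMSO baseline.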

[13] = ATG_EGR_CIS: Attagene CIS-FACTORIAL HepG2 Assay for human Early Growth Response 1 (EGR1) (AID 2282938); settings: HepG2 Attagene CIS-FACTORIAL EGR reporter mRNA; actives raise or lower the signal
Procedure, shortened: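 HepG2 cells transiently transfected with cis-promoter-driven multiplexed reporter transcription units; reporter mRNA measured 24 h after compound dosing by RT-PCR, 6-FAM primer extension, HpaI digestion and capillary electrophoresis. Bidirectional fit versus DMSO baseline.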

[14] = ATG_M_19_CIS: Attagene CIS-FACTORIAL HepG2 Assay for M19 Transcription Factor (Internal Marker) (AID 2282939); settings: HepG2 Attagene CIS-FACTORIAL M19 internal marker reporter; actives raise or lower the signal
Procedure, shortened: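 Readout: fluorescent reporter-transcript fragments by capillary electrophoresis after RT-PCR. Human HepG2 liver cells carried transfected MRTU constructs reporting endogenous transcription-factor activity; exposure 24 h. Gain or loss of signal fitted relative to DMSO.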

[15] = ATG_Ets_CIS: Attagene CIS-FACTORIAL HepG2 Assay for human Erythroblast Transformation Specific (ETS) (AID 2282941); settings: HepG2 ETS cis-reporter transcription, actives raise or lower the signal
Procedure, shortened: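 Endogenous transcription factor activity read as reporter mRNA via RT-PCR and capillary electrophoresis, with gain or loss fitted bidirectionally against DMSO. Human HepG2 liver cells, transiently transfected CIS reporter constructs, 24 h exposure.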

[16] = biological target: Hepatocyte nuclear factor 3-beta (Homo sapiens) (UniProt Q9Y261); test: ATG_FoxA2_CIS: Attagene CIS-FACTORIAL HepG2 Assay for human Forkhead box A2 (FOXA2) (AID 2282942); settings: HepG2 cis-reporter transcription factor activity, 24 h; actives raise or lower the signal
Hepatocyte nuclear factor 3-beta (Homo sapiens), sequence (Q9Y261 whole entry, looked up): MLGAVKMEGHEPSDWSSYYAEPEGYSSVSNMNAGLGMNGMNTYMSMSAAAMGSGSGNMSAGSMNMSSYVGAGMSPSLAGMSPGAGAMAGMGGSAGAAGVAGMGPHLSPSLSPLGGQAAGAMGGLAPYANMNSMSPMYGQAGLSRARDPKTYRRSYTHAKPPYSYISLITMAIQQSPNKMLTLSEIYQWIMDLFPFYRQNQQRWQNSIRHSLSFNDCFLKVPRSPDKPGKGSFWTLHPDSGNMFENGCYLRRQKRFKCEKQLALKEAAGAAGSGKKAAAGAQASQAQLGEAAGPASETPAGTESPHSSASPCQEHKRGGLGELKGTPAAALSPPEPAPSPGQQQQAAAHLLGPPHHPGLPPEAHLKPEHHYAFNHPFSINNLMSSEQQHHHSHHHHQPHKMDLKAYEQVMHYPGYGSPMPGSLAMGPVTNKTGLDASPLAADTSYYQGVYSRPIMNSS
Procedure, shortened: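 HepG2 cells transiently transfected with multiple cis-regulated reporter transcription units, dosed for 24 h. Reporter mRNA measured by RT-PCR, 6-FAM labelling, HpaI digestion and capillary electrophoresis; bidirectional fitting against DMSO baseline.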

[17] = ATG_FoxO_CIS: Attagene CIS-FACTORIAL HepG2 Assay for human Forkhead box O (FoxO) (AID 2282943); settings: HepG2 Attagene cis-reporter, FoxO element, mRNA; actives raise or lower the signal
Procedure, shortened: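 HepG2 cells transiently transfected with cis-promoter-driven multiple reporter transcription units; 24 h after chemical dosing, reporter mRNA quantified by RT-PCR, fluorescent primer extension, HpaI digestion and capillary electrophoresis. Bidirectional fitting versus DMSO baseline.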

[18] = ATG_GATA_CIS: Attagene CIS-FACTORIAL HepG2 Assay for human GATA Binding Protein (AID 2282944); settings: HepG2 GATA cis-element reporter, Attagene multiplex mRNA; actives raise or lower the signal
Procedure, shortened: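 Read-out: fluorescent reporter mRNA fragments resolved by capillary electrophoresis after RT-PCR. Human liver HepG2 cells carried transiently transfected cis-regulated reporter constructs; chemicals incubated 24 h; gain or loss of signal fitted relative to DMSO.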

[19] = ATG_GLI_CIS: Attagene CIS-FACTORIAL HepG2 Assay for human Zinc Finger Protein GLI1 (AID 2282945); settings: HepG2, Attagene cis-factorial reporter mRNA, GLI element; actives raise or lower the signal
Procedure, shortened: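 HepG2 cells transiently transfected with cis-promoter multiplexed reporter units report endogenous transcription factor activity. After 24 h chemical exposure, reporter mRNA was quantified by RT-PCR, 6-FAM labelling, HpaI digestion and capillary electrophoresis, with bidirectional fitting against DMSO.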

Measured: AC50

O=c1c(O)c(-c2ccc(O)cc2)oc2cc(O)cc(O)c12
active: [3] 9.22 µM
inactive: all other assays above

O=P(O)(O)O
inactive: all assays above

CCCC(C)=O
inactive: all assays above

Nc1ccc(Cl)c([N+](=O)[O-])c1
not listed: [16]
inactive: all other assays above

CCCN(CCC)S(=O)(=O)c1ccc(C(=O)O)cc1
not listed: [16]
inactive: all other assays above

CC1(C)COCN1
not listed: [18]
inactive: all other assays above

c1ccc(CN(Cc2ccccc2)Cc2ccccc2)cc1
active: [4] 18.4 µM | [19] 100 µM
not listed: [17]
inactive: all other assays above
